# Screening results from PubChem.
# Most compounds without a hit are left out; they make up all but 2.8% or so of the library.
# FGF22 binding: shifts melting point of recombinant human FGF22 | recombinant FGF22 thermal shift, SYPRO orange fluorescence; percent of sucrose octasulfate shift, DMSO zero | activity (Tm shift, normalised), % at 9.99 µM | actives 1.5% (n = 340,000) | AID 651658;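 active = mean Tm shift, scaled 0 neutral to 100 positive control, at about 1.3% or above, every replicate too, limit read from the data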
# Target sequence (Q9HCT0 whole entry, looked up): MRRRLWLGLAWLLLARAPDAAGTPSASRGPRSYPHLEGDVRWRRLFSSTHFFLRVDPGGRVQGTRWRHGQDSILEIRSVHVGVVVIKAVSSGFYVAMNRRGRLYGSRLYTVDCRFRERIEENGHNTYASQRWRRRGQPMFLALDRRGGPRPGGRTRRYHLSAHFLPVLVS
# dFosB act: mouse delta FosB homodimer activation; activation, % at 25 µM; actives 0.99% (n = 340,000); purified delta FosB, TAMRA-CDK5 oligo fluorescence polarization; percent of positive-control signal above neutral wells;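 active = mean activation above about 17%, with every replicate also reaching it, limit read from the data, passing the limit was not always enough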
# Target sequence (P13346 whole entry, looked up): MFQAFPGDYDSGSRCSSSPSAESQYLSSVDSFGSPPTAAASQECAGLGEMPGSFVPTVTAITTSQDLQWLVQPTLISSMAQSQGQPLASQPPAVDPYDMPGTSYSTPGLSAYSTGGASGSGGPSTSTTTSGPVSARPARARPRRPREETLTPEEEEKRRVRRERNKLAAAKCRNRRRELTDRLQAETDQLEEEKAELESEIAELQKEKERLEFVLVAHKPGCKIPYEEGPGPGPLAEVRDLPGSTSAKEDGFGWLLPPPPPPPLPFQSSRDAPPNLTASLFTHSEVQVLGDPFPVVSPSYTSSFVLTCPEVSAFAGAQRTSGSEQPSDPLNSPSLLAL
# CDK5 p35 inh: inhibitors of human CDK5/p35 kinase. Recombinant CDK5/p35, ADP-Glo luminescence, 60 min. inhibition, % at 10 µM. AID 488839. actives 0.01% (n = 330,000). Q00535+Q15078;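 active = highest replicate inhibition of at least 50% and at least 75% of replicates reaching 50%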;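 also: plate controls were DMSO neutral control for no effect and GW8510 at 10 µM for full effect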
# PglD DTNB: inhibitors of Campylobacter jejuni PglD acetyltransferase; purified PglD enzyme, DTNB colorimetric CoA detection; inhibition, % at 12.5 µM; actives 0.098% (n = 360,000); AID 602405; in the data active = inhibition above about 16%, passing the limit was not always enough
# SIRT5 block: sirtuin-5 (human) deacylase inhibition. actives 1.1% (n = 330,000). Q9NXA8. Purified SirT5, succinyl-peptide AMC, trypsin-coupled fluorescence. inhibition, % at 15 µM; in the data active = inhibition above about 15%
# PvdQ inh: P. aeruginosa PvdQ acylase inhibition; inhibition, % at 10 µM; purified PvdQ acylase, fluorescence plate reader; actives 0.063% (n = 340,000); in the data active = inhibition above about 30%, passing the limit was not always enough;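 also: 0% = vehicle neutral wells and 100% = reference inhibitor wells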
# Numbers without * were called inactive; . = no result given.
SMILES,FGF22 binding,dFosB act,CDK5 p35 inh,PglD DTNB,SIRT5 block,PvdQ inh
NC(=O)CCN1CCC(c2nc3ccccc3s2)CC1,0.0,-2.1,0.1,-3.7,23.5*,1.3
C[C@@H]1CCCCO[C@@H](CN(C)C(=O)Nc2ccc3c(c2)OCO3)[C@H](C)CN([C@H](C)CO)C(=O)c2cc(NS(=O)(=O)c3cn(C)cn3)ccc2O1,-0.2,.,.,-2.4,1.8,.
CC(NC(=O)COC(=O)c1nc(Cl)ccc1Cl)c1ccccc1 (stereo not drawn),43.5*,0.3,-0.2,-0.1,.,-10.3
CC(C)C#Cc1ccc2c(c1)O[C@H](CN(C)C)[C@H](C)CN([C@H](C)CO)S2(=O)=O,0.1,.,.,.,.,.
C[C@@H]1CN([C@H](C)CO)C(=O)Cc2cc(NC(=O)C3CCCCC3)ccc2O[C@@H]1CN(C)CC1CC1,.,.,.,-2.8,2.5,.
CC(C)NC(=O)N[C@H]1C=C[C@H](CC(=O)NCCCN(C)C)O[C@H]1CO,-0.1,.,.,-1.5,-1.8,.
CCCc1cc(C(=O)N2CCC(N3CCC(C(=O)NC(C)C)CC3)CC2)n(C)n1,43.7*,1.2,-2.8,-8.7,-0.4,-7.1
C[C@@H]1CN([C@@H](C)CO)C(=O)c2cccc(NS(=O)(=O)c3cn(C)cn3)c2O[C@H]1CN(C)Cc1ccc(C(F)(F)F)cc1,0.1,.,.,-3.8,21.2*,.
CN(C)c1ccc2c(c1)[C@@H]1C[C@@H](CC(=O)NCc3ccc4c(c3)OCO4)O[C@H](CO)[C@@H]1O2,-0.2,.,.,3.8,-1.9,.
CC(C)CC#Cc1ccc2c(c1)O[C@H](CN(C)C(=O)Nc1ccccc1F)[C@H](C)CN([C@H](C)CO)S2(=O)=O,-0.4,.,.,-0.1,17.7*,.
O=C(OCCc1cc2ccccc2c(=O)o1)c1ccc(F)cc1,0.2,2.4,-0.4,-1.2,32.6*,-3.1
O=C(c1ccc(S(=O)(=O)N2CCCC2)cc1)N1CCN(Cc2ccc3c(c2)OCO3)CC1,.,-6.2,0.0,0.9,.,-6.1
CC(=O)CCc1ccc(OCC(=O)Nc2cccc(S(=O)(=O)N(C)c3ccccc3)c2)cc1,-0.4,10.8,2.1,-1.1,16.9*,-20.8
O=C(O)COCC(=O)Nc1ccc(Oc2ncnc3cc(Cl)ccc23)nc1,0.0,.,.,8.6,0.7,.
COC(=O)[C@]1(CO)N=C(c2ccc(OCCCO)cc2)O[C@@H]1c1ccccc1CN=[N+]=[N-],-0.2,.,.,-2.4,10.8,.
Cc1nc2ccc(NC(=O)c3ccc(Cl)c([N+](=O)[O-])c3)cc2s1,-0.1,-9.1,1.0,-8.4,0.1,-5.6
COc1cccc(-c2ccc(CC[C@H]3O[C@H]4CC[C@@H](CO)O[C@H]4C[C@@H]3NC(=O)c3cnccn3)cc2)c1,-0.4,.,.,.,4.7,.
Cc1ccc(S(=O)(=O)NCC[C@@H]2CC[C@H](NC(=O)Nc3cccc(F)c3)[C@@H](CO)O2)cc1,-0.6,.,.,2.7,1.3,.
COc1ccccc1C#Cc1ccc2c(c1)[C@H]1[C@H](CCN1C(=O)c1ccc(F)cc1)[C@@H](CO)N2,.,.,.,.,17.6*,.
CO[C@@H](CN(C)S(=O)(=O)c1cn(C)cn1)[C@@H](C)CN(C(=O)Nc1ccc(C(F)(F)F)cc1)[C@H](C)CO,0.2,.,.,-2.0,14.9,.
Cc1ccc(S(=O)(=O)N(C)C[C@H]2Oc3cc(C#Cc4ccncc4)ccc3S(=O)(=O)N([C@H](C)CO)C[C@@H]2C)cc1,0.3,.,.,2.5,17.5*,.
COc1cc(NC(=O)c2cccnc2Sc2ccc(C)c(C)c2)cc(OC)c1OC,.,-9.8,-0.4,-9.1,.,1.9
CCOC(=O)c1cc(-c2ccc(F)cc2)n(CC(=O)NC(C)CC)c1C (stereo not drawn),43.3*,-1.9,0.1,.,-5.1,-10.8
COc1cc(OC)cc(-c2c(C#Cc3ccsc3)c3cc(-c4cc(OC)c(OC)c(OC)c4)ccc3n2C)c1,0.1,-4.5,0.1,0.1,.,-20.1
c1cncc(Nc2c3ccccc3nc3ccccc23)c1,-0.2,30.1*,-1.1,-3.8,-3.9,5.8
SMILES,FGF22 binding,dFosB act,CDK5 p35 inh,PglD DTNB,SIRT5 block,PvdQ inh
Cc1nc(SCc2cccc(C(=O)O)c2)nc2c1CCCC2,43.0*,4.9,1.0,.,52.1*,6.4
Cc1ccc(C(=O)NCC(=O)NCC(=O)OCC(=O)c2ccc(F)cc2)cc1,.,0.4,-0.8,.,.,-10.7
C[C@@H]1CN([C@H](C)CO)S(=O)(=O)c2ccc(C#CC(C)(C)O)cc2O[C@H]1CN(C)Cc1ccccc1,-0.2,.,.,2.3,1.6,.
CC(C)(C)NC(=O)/C=C/c1ccc(C(F)(F)F)cc1,43.2*,-4.9,-1.3,.,-3.7,-14.9
COc1ccc(NC(=O)N[C@@H](CCSC)C(=O)O)cc1OC,0.3,-0.3,-0.3,1.4,19.1*,-11.6
O=C(C1CCCC1)N1CC(=O)N2[C@H](C1)[C@H](c1ccc(C#CC3CCCC3)cc1)[C@@H]2CO,.,.,.,.,-1.1,.
COC(=O)c1cccc(Cn2nc(C)c([N+](=O)[O-])c2C)c1,-0.3,-3.0,-0.4,.,15.3*,-8.7
O=C(C[C@H]1CC[C@H]2[C@@H](COC[C@H](O)CN2C(=O)Nc2ccc(F)cc2)O1)NCCc1ccncc1,-0.2,.,.,0.0,18.0*,.
CC1=Nc2ccccc2/C1=C/c1c(N)n2c(S(=O)(=O)C(C)C)nsc2nc1=O,.,3.2,-1.6,-23.4,.,-8.3
O=S1(=O)CC(c2ccccc2)=NN=C(c2ccccc2)C1,43.9*,.,.,.,.,.
COc1ccc(Nc2nc(N3CCCC3)c3ccccc3n2)cc1,.,59.1*,-3.3,.,.,-9.1
Cc1ccc(NC(=S)NN2CCN(C)CC2)c(C)c1,43.4*,-1.2,-0.2,.,-3.6,-6.5
O=C(NC1CCC1)[C@@H]1[C@@H](CO)[C@@H]2Cn3c(cccc3=O)[C@H]1N2CC1CCCCC1,-0.1,.,.,-1.6,-0.2,.
C[C@@H]1CN([C@@H](C)CO)C(=O)Cc2cc(NS(=O)(=O)c3ccc(F)cc3)ccc2O[C@H]1CN(C)CC1CCCCC1,-0.1,.,.,-2.1,16.4*,.
Cc1cc(C(=O)Nc2cccc3c2O[C@H](CN(C)Cc2ccc(Oc4ccccc4)cc2)[C@@H](C)CN([C@H](C)CO)C3=O)n(C)n1,-0.6,.,.,0.4,16.7*,.
Cc1ccc(-c2nc(CS(=O)CC(=O)NCc3ccccn3)c(C)o2)cc1 (stereo not drawn),-0.3,-7.3,0.1,1.4,0.2,-15.8
CCCCCCCC/C=C\CCCCCCCC(=O)NCCc1ccc(O)c(O)c1,0.9,-17.3,0.0,4.1,31.7*,-5.2
C[C@@H]1CN([C@H](C)CO)S(=O)(=O)c2ccc(C#C[C@@H](C)O)cc2O[C@@H]1CN(C)C(=O)CC1CC1,0.0,.,.,-4.2,2.8,.
COc1ccc(C(=O)COC(=O)Cn2c(C)csc2=O)c(OC)c1,-0.4,-1.5,0.4,-0.2,0.3,-2.3
CCN1[C@@H]2c3ccc(-c4ccccc4)c(=O)n3C[C@@H]2[C@@H](CO)[C@@H]1C(=O)NCc1ccccc1,0.0,.,.,-0.3,21.9*,.
Cc1cc(N/N=C/c2ccccc2F)nc(NCc2ccccc2)n1,0.0,6.3,0.4,.,-3.5,6.1
CCCCCCCC/C=C\CCCCCCCC(=O)NCCO,-0.3,6.9,-0.3,5.0,4.3,4.9
